Source: PMC5540273 (PLoS ONE, 2017)

Columns and labels:
Details in all cases: concentration: 1 μM, replicates: in singlicate; n = 1
[1] = test system: PIKFYVE
[2] = test system: PIM1
[3] = test system: PIM2
[4] = test system: PIM3
[5] = test system: PIP5K1A
[6] = test system: PIP5K1C
[7] = test system: PIP5K2B
[8] = test system: T1, PIP5K2C
T1 construct: gene PIP4K2C

[9] = test system: T2, PKAC-alpha
T2 construct: gene PRKACA

[10] = test system: T3, PKAC-beta
T3 construct: gene PRKACB

[11] = test system: PKMYT1
[12] = test system: PKN1
[13] = test system: PKN2
[14] = test system: PLK1
[15] = test system: PLK2
[16] = test system: PLK3
[17] = test system: PLK4
[18] = test system: PRKCD
[19] = test system: PRKCE
[20] = test system: PRKCH
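Note: KINOMEscan kinase panel screen.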

`Cc1cccc(Cn2ccn3c(=O)cc(N4CCOCC4)nc23)c1` [GSK2297542] was tested, and the “%Inh” value [1] was 0%, the “%Inh” value [2] was 29% and the “%Inh” value [3] was 0%. For the same compound, the “%Inh” value [4] was 13%, the “%Inh” value [5] was 0% and the “%Inh” value [6] was 36%. The “%Inh” value [7] was 2%, the “%Inh” value [8] was 6% and the “%Inh” value [9] was 16%. The “%Inh” value [10] was 1%, the “%Inh” value [11] was 16% and the “%Inh” value [12] was 0%. For the same compound, the “%Inh” value [13] was 0%, the “%Inh” value [14] was 14% and the “%Inh” value [15] was 0%. The “%Inh” value [16] was 0%, the “%Inh” value [17] was 0% and the “%Inh” value [18] was 9%. For the same compound, the “%Inh” value [19] was 2% and the “%Inh” value [20] was 31%.

For `COc1ccc(Nc2ncc(C#N)c(Nc3ccccc3C(N)=O)n2)cc1N1CCN(C)CC1.Cl` [GSK1558669], the “%Inh” value [1] was 94.4%, the “%Inh” value [2] was 97.4% and the “%Inh” value [3] was 0%. The “%Inh” value [4] was 93.3%, the “%Inh” value [5] was 56% and the “%Inh” value [6] was 65%. The “%Inh” value [7] was 90%, the “%Inh” value [8] was 90.6% and the “%Inh” value [9] was 76%. For the same compound, the “%Inh” value [10] was 76%, the “%Inh” value [11] was 41% and the “%Inh” value [12] was 83%. The “%Inh” value [13] was 78%, the “%Inh” value [14] was 100% and the “%Inh” value [15] was 100%. For the same compound, the “%Inh” value [16] was 100%, the “%Inh” value [17] was 99.8% and the “%Inh” value [18] was 94%. The “%Inh” value [19] was 94.4% and the “%Inh” value [20] was 86%.

`O=C(NCCNc1ccnc(Nc2ccc(F)cc2)n1)Nc1ccccc1F` [GSK1379880] was tested, and the “%Inh” value [1] was 0%, the “%Inh” value [2] was 0% and the “%Inh” value [3] was 0%. For the same compound, the “%Inh” value [4] was 0%, the “%Inh” value [5] was 0% and the “%Inh” value [6] was 24%. The “%Inh” value [7] was 0%, the “%Inh” value [8] was 38% and the “%Inh” value [9] was 8%. For the same compound, the “%Inh” value [10] was 0%, the “%Inh” value [11] was 9% and the “%Inh” value [12] was 0%. The “%Inh” value [13] was 0%, the “%Inh” value [14] was 100% and the “%Inh” value [15] was 0%. The “%Inh” value [16] was 0%, the “%Inh” value [17] was 0% and the “%Inh” value [18] was 0%. The “%Inh” value [19] was 0% and the “%Inh” value [20] was 0%.

For `COc1ccc(Nc2nccc(N3CCC(NC(=O)Nc4cc(C)ccc4C)C3)n2)cc1` (centres unmarked) [GSK1379741], the “%Inh” value [1] was 0%, the “%Inh” value [2] was 0% and the “%Inh” value [3] was 0%. The “%Inh” value [4] was 0%, the “%Inh” value [5] was 1% and the “%Inh” value [6] was 25%. For the same compound, the “%Inh” value [7] was 10%, the “%Inh” value [8] was 9% and the “%Inh” value [9] was 0%. The “%Inh” value [10] was 0%, the “%Inh” value [11] was 0% and the “%Inh” value [12] was 0%. The “%Inh” value [13] was 0%, the “%Inh” value [14] was 0% and the “%Inh” value [15] was 0%. The “%Inh” value [16] was 0%, the “%Inh” value [17] was 0% and the “%Inh” value [18] was 0%. For the same compound, the “%Inh” value [19] was 13% and the “%Inh” value [20] was 0%.

In the case of `C[C@@H](Oc1cc(-n2cnc3ccc(NC(=O)NC(C)(C)C)cc32)sc1C(N)=O)c1ccccc1Cl` [GSK346294], the “%Inh” value [1] is reported as 37%, the “%Inh” value [2] is reported as 17% and the “%Inh” value [3] is reported as 0%. The “%Inh” value [4] was 0%, the “%Inh” value [5] was 35% and the “%Inh” value [6] was 48%. For the same compound, the “%Inh” value [7] was 10%, the “%Inh” value [8] was 42% and the “%Inh” value [9] was 4%. For the same compound, the “%Inh” value [10] was 0%, the “%Inh” value [11] was 5% and the “%Inh” value [12] was 0%. The “%Inh” value [13] was 0%, the “%Inh” value [14] was 99.9% and the “%Inh” value [15] was 96%. The “%Inh” value [16] was 87%, the “%Inh” value [17] was 0% and the “%Inh” value [18] was 5%. The “%Inh” value [19] was 19% and the “%Inh” value [20] was 21%.

`Cc1nnc(-c2ccc3occ(-c4ccc(C(C)O)cc4)c3c2)o1` (centres unmarked) was tested, and the “%Inh” value [1] was 0%, the “%Inh” value [2] was 24% and the “%Inh” value [3] was 80%. The “%Inh” value [4] was 31%, the “%Inh” value [5] was 0% and the “%Inh” value [6] was 4%. For the same compound, the “%Inh” value [7] was 27%, the “%Inh” value [8] was 17% and the “%Inh” value [9] was 7%. For the same compound, the “%Inh” value [10] was 17%, the “%Inh” value [11] was 0% and the “%Inh” value [12] was 0%. The “%Inh” value [13] was 0%, the “%Inh” value [14] was 2% and the “%Inh” value [15] was 0%. For the same compound, the “%Inh” value [16] was 0%, the “%Inh” value [17] was 21% and the “%Inh” value [18] was 11%. For the same compound, the “%Inh” value [19] was 0% and the “%Inh” value [20] was 0%.

For `CN(C(=O)c1ccc(-c2cc(-c3c[nH]nc3-c3ccccn3)ccn2)cc1)C1CCOCC1` [GW810083], the “%Inh” value [1] was 40%, the “%Inh” value [2] was 0% and the “%Inh” value [3] was 0%. The “%Inh” value [4] was 0%, the “%Inh” value [5] was 0% and the “%Inh” value [6] was 31%. The “%Inh” value [7] was 0%, the “%Inh” value [8] was 49% and the “%Inh” value [9] was 0%. The “%Inh” value [10] was 0%, the “%Inh” value [11] was 4% and the “%Inh” value [12] was 0%. The “%Inh” value [13] was 0%, the “%Inh” value [14] was 0% and the “%Inh” value [15] was 0%. For the same compound, the “%Inh” value [16] was 0%, the “%Inh” value [17] was 2% and the “%Inh” value [18] was 24%. For the same compound, the “%Inh” value [19] was 4% and the “%Inh” value [20] was 0%.

`CCCCCc1nc2c(N)ncnc2n1CCCCC` [SKF-97255] was tested, and the “%Inh” value [1] was 0%, the “%Inh” value [2] was 0% and the “%Inh” value [3] was 5%. The “%Inh” value [4] was 7%, the “%Inh” value [5] was 1% and the “%Inh” value [6] was 0%. The “%Inh” value [7] was 0%, the “%Inh” value [8] was 0% and the “%Inh” value [9] was 24%. For the same compound, the “%Inh” value [10] was 0%, the “%Inh” value [11] was 0% and the “%Inh” value [12] was 0%. The “%Inh” value [13] was 0%, the “%Inh” value [14] was 19% and the “%Inh” value [15] was 18%. The “%Inh” value [16] was 27%, the “%Inh” value [17] was 25% and the “%Inh” value [18] was 18%. The “%Inh” value [19] was 0% and the “%Inh” value [20] was 7%.

`CC(=O)Nc1ccc(COc2ccc(Nc3ccnc4cc(-c5ccccn5)ccc34)cc2)cc1.Cl` [GW440148] was tested, and the “%Inh” value [1] was 2%, the “%Inh” value [2] was 17% and the “%Inh” value [3] was 0%. For the same compound, the “%Inh” value [4] was 0%, the “%Inh” value [5] was 0% and the “%Inh” value [6] was 44%. The “%Inh” value [7] was 0%, the “%Inh” value [8] was 23% and the “%Inh” value [9] was 0%. For the same compound, the “%Inh” value [10] was 0%, the “%Inh” value [11] was 0% and the “%Inh” value [12] was 32%. For the same compound, the “%Inh” value [13] was 0%, the “%Inh” value [14] was 0% and the “%Inh” value [15] was 0%. The “%Inh” value [16] was 0%, the “%Inh” value [17] was 0% and the “%Inh” value [18] was 0%. For the same compound, the “%Inh” value [19] was 0% and the “%Inh” value [20] was 0%.

`O=C(NCCNc1ccnc(Nc2ccc(F)cc2)n1)c1cc2ccccc2s1` [GSK1379874] was tested, and the “%Inh” value [1] was 0%, the “%Inh” value [2] was 0% and the “%Inh” value [3] was 0%. For the same compound, the “%Inh” value [4] was 0%, the “%Inh” value [5] was 0% and the “%Inh” value [6] was 0%. For the same compound, the “%Inh” value [7] was 8%, the “%Inh” value [8] was 42% and the “%Inh” value [9] was 0%. For the same compound, the “%Inh” value [10] was 0%, the “%Inh” value [11] was 0% and the “%Inh” value [12] was 0%. The “%Inh” value [13] was 0%, the “%Inh” value [14] was 0% and the “%Inh” value [15] was 0%. For the same compound, the “%Inh” value [16] was 0%, the “%Inh” value [17] was 0% and the “%Inh” value [18] was 0%. For the same compound, the “%Inh” value [19] was 5% and the “%Inh” value [20] was 17%.
